Out of some 420,000 compounds screened, about 50,000 (12%) were called active. Another 26% or so got no clear call; they are omitted. The call rests on the fitted dose curve; in most records, active means well fitted inhibition curve with a large enough effect; inconclusive means small, poorly fitted or top-dose-only effect; inactive means flat fitted curve, though single readings scatter. Many of the other results were omitted from the sample, so actives are more common in it than they were.
assay: qHTS for Inhibitors of human tyrosyl-DNA phosphodiesterase 1 (TDP1): qHTS in cells in presence of CPT; conditions: chicken DT40 Tdp1-/-;hTDP1 cells + 20 nM CPT, ATP luminescence, 48 h; series mostly up to 46.2 µM; activity change, negative = growth inhibition: at the top concentration; further: nearly all actives have a fitted effect of over 55% in size
Method in brief: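 Chicken DT40 Tdp1-/- cells complemented with human TDP1, 400 cells/well, exposed to compounds plus 20 nM camptothecin for at least 48 h at 37 C; viability read as ATP content by CellTiter-Glo luminescence.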
On the % scale 0 is the no-effect control and ±100 the full control effect; potency means the concentration at half of the fitted maximal effect.

SMILES	activity change, negative = growth inhibition	Potency
COc1cc(CN2CCCN(C)CC2)c([N+](=O)[O-])cc1OC	-17.5% (inactive)	–
O=C(Nc1c(C(=O)N2CCN(c3ccc(F)cc3)CC2)oc2ccccc12)c1ccco1	–	16.4 µM (active)
COc1ccccc1CNC(=O)Cn1cc2c(n1)CCCC2	5.72% (inactive)	–
Cc1c(S(=O)(=O)NC(C)c2ccccc2)c(=O)n(C)c(=O)n1C (stereo unspecified)	1.47% (inactive)	–
CC12CN(Cc3ccccc3)CC(C)(CN(Cc3ccccc3)C1)C2=NO	–	23.1 µM (active)
O=C(CCS(=O)(=O)c1ccccc1Cl)Nc1ccc(S(=O)(=O)Nc2ncccn2)cc1	-10.7% (inactive)	–
Cc1ccc2c(c1)N(C(=O)CCC(=O)NCc1cccnc1)CCO2	-6.02% (inactive)	–
Cc1cc(C)nc(SC(C)C(=O)N/N=C/c2cccs2)n1 (stereo unspecified)	-29.3% (inactive)	–
COCCNC(=O)c1ccc(N2CCC3(CC2)OCCO3)c([N+](=O)[O-])c1	-2.95% (inactive)	–
O=C1[C@H]2[C@@H](c3ccc(C(F)(F)F)cc3)N[C@]3(CCCN(Cc4ccc(Br)cc4)C3=O)[C@H]2C(=O)N1Cc1ccccc1	-21.3% (inactive)	–
O=C(CCCCCn1c(=O)[nH]c2ccccc2c1=O)NCCc1c[nH]c2ccccc12	-24.7% (inactive)	–
CCOC(=O)C1CCCN(C(=O)c2ccc(N(C)C)cc2)CC1 (stereo unspecified)	-17.9% (inactive)	–
Cc1ccc(SCCC(=O)OCC(=O)Nc2ncc(Cl)cc2Cl)cc1	-22.8% (inactive)	–
CCCNC(=O)COc1coc(CN2CCN(Cc3ccccc3)CC2)cc1=O	-4.86% (inactive)	–
CC(C)N(C(=O)CSc1nc(COc2ccccc2)nc2ccccc12)C(C)C	–	23.1 µM (active)
CCOC(=O)c1c(-c2ccc(-c3ccccc3)cc2)csc1NC(=O)CCC(=O)O	-2.59% (inactive)	–
Cc1cccc(NC(=O)Cc2ccc(Br)cc2)n1	-9.2% (inactive)	–
O=C(CC1SC(=Nc2ccccc2F)N(CCN2CCOCC2)C1=O)Nc1ccc(F)cc1F (stereo unspecified)	-10.2% (inactive)	–
COc1ccc(N(CC(=O)N/N=C/c2cccc3c2OCCO3)S(=O)(=O)c2ccc(NC(C)=O)cc2)cc1	1.44% (inactive)	–
CC(C)C[C@H](NC(=O)N1CCn2c1nc1ccccc12)C(=O)NC1CC1	-19.7% (inactive)	–
CCOC(=O)c1c(NC(=O)CN2C(=O)NC3(CCC(C)CC3)C2=O)sc(C)c1CC (stereo unspecified)	-5.5% (inactive)	–
CC(C)c1cc(C(=O)N/N=C/C(Br)=C/c2ccccc2)n[nH]1	–	2.31 µM (active)

SMILES	activity change, negative = growth inhibition	Potency
O=C(Nc1ccccc1N1CCCCC1)c1ccc2nccnc2c1	–	20.6 µM (active)
Cc1cc(C)c[n+](-c2nc3ccccc3nc2[N-]S(=O)(=O)c2cccs2)c1	5.23% (inactive)	–
CCN1C(=O)c2ccccc2Sc2ccc(NC(=O)Cc3ccc(OC)cc3)cc21	-3.35% (inactive)	–
CC1=Nc2cc(C(=O)N3CCC(C)CC3)ccc2Sc2ccc(Cl)cc21	–	14.6 µM (active)
Cc1ccc(S(=O)(=O)N2CCCC2C(=O)NCc2ccco2)cc1 (stereo unspecified)	-23.3% (inactive)	–
CC(C)Cn1cnc2c1c(=O)n(CC(O)c1ccccc1)c(=O)n2CC(C)C (stereo unspecified)	-27.6% (inactive)	–
CN(C)c1ccc(NC(=O)CN2C3CCCC2CC(NC(=O)c2ccccc2)C3)cc1 (stereo unspecified)	-2% (inactive)	–
Cc1ccc(NC(=O)c2ccc(CSc3ncnc4nc[nH]c34)cc2)c(C)c1	–	23.1 µM (active)
OCC[C@H]1C[C@H](O)[C@@H](O)[C@]2(CCc3ccccc3O2)O1	-14.2% (inactive)	–
Cc1ccc(-c2noc(CSc3nnnn3-c3ccccc3)n2)cc1	-3.52% (inactive)	–
Cc1ccc2nc(-c3ccc(C)c(NC(=O)Cc4ccccc4)c3)oc2c1	-0.609% (inactive)	–
CCOc1ccc(NC(=O)CC(Cc2ccc(Cl)cc2)C(=O)O)cc1 (stereo unspecified)	11.1% (inactive)	–
COc1cccc(CN(C)CC(=O)NCc2ccccc2Cl)c1OC	-23.4% (inactive)	–
COc1ccc(/C=C2/CCCc3ccccc3C2=O)cc1	–	5.8 µM (active)
CC(Sc1nc(-c2ccccc2)cc(C(F)(F)F)n1)C(=O)Nc1ccc2c(c1)OCO2 (stereo unspecified)	-27.9% (inactive)	–
CCCNC(=O)NC(=O)COC(=O)CC(NC(N)=O)c1ccc(Cl)cc1 (stereo unspecified)	-6.82% (inactive)	–
COC(=O)[C@]12CCCCC=C1N(Cc1ccc3c(c1)OCO3)C(=O)[C@H](CC(=O)N1CCOCC1)C2	8.29% (inactive)	–
O=C(CSc1nc2ccc(Nc3nc(N4CCOCC4)nc(N4CCOCC4)n3)cc2s1)NCc1ccco1	–	25.9 µM (active)
Cc1cc(C(=O)Nc2nnc(C3CC3)s2)c(C)s1	1.29% (inactive)	–
CCc1ccc(N2CC(C(=O)Nc3ccc(S(=O)(=O)Nc4nccs4)cc3)CC2=O)cc1 (stereo unspecified)	-16% (inactive)	–
CC(=O)Oc1ccc(-c2nc3c(C)cccc3c(=O)o2)cc1	-4.34% (inactive)	–
CCOc1ccccc1C(=O)NC1(C(F)(F)F)C(=O)Nc2c1c(=O)[nH]c(=O)n2-c1ccc(F)cc1 (stereo unspecified)	6.4% (inactive)	–

SMILES	activity change, negative = growth inhibition	Potency
CCNc1c(NS(=O)(=O)c2ccc(C3CCCCC3)cc2)c(=O)oc2ccccc12	–	18.4 µM (active)
COc1cc(OC)c(C2C=C(C(=O)O)Nc3ncnn32)cc1OC (stereo unspecified)	0.986% (inactive)	–
COc1cccc(C(=O)N2CCC(n3nccc3NC(=O)C3CCOC3)CC2)c1 (stereo unspecified)	5.06% (inactive)	–
O=C(NCCc1ccccc1)c1c[nH]c2ccc(F)cc2c1=O	9.16% (inactive)	–
Cc1nn(CCCC(=O)NCc2ccccc2Cl)c(=O)c2nccn12	0.154% (inactive)	–
CCCCn1nc(C(=O)OCC(=O)Nc2sccc2C(N)=O)c2ccccc2c1=O	1.03% (inactive)	–
CCOC(=O)N1CCN(C(=O)C2CCN(Cc3ccc(OC)cc3OC)CC2)CC1	-2.83% (inactive)	–
CCOC(=O)c1ccc(NC(=O)CSc2nc3c([nH]c4ccccc43)c(=O)n2C)cc1	–	8.2 µM (active)
COC(=O)C[C@@H]1C=C[C@@H](NC(=O)c2cccnc2)[C@@H](CO)O1	2.13% (inactive)	–
CCCCN(C=O)c1c(CC)nc2c(OCc3ccccc3C(=O)OC)cccn12	–	13 µM (active)
COCCCNS(=O)(=O)c1cccc(S(=O)(=O)c2cccc(S(=O)(=O)NCCCOC)c2)c1	-26.2% (inactive)	–
CCOc1ccc(CCNC(=O)CN2C(=O)NC3(CCc4ccccc43)C2=O)cc1OCC (stereo unspecified)	-17.4% (inactive)	–
CC1CC(C)CN(S(=O)(=O)c2ccc(C(=O)NN3CCOCC3)cc2)C1 (stereo unspecified)	-4.85% (inactive)	–
CS(=O)(=O)Nc1cccc(C2=NN(C(=O)c3cccc(F)c3)C(c3cccs3)C2)c1 (stereo unspecified)	–	23.1 µM (active)
CC(C)C(=O)NC(C)c1nnc2n1CCN(Cc1cccc3ncccc13)CC2 (stereo unspecified)	24.6% [at 9.04 µM] (inactive)	–
CC(=O)N1N=C(c2ccccc2)OC1c1cccnc1 (stereo unspecified)	-0.38% (inactive)	–
Cc1cc(OCC(=O)Nc2c(C)n(C)n(-c3ccccc3)c2=O)ccc1[N+](=O)[O-]	-3.95% (inactive)	–
Cc1ccc2[nH]c(=O)c(CN(CCCN(C)C)C(=O)Nc3cccc(Cl)c3)cc2c1	–	20.6 µM (active)
COc1ccc2[nH]c3c(c2c1)CCN1C(=O)C(CC(=O)NCCc2ccccn2)C[C@H](C(=O)N2CCOCC2)[C@@]31C (stereo partly specified)	-0.962% (inactive)	–
Cc1ccccc1NC(=O)c1nn(-c2ccc(F)c(F)c2)ccc1=O	-1.27% (inactive)	–
O=C1NC[C@H](CCCCN2CCN(CCc3ccccc3)C(=O)C2=O)N(CC2CCCCC2)C1=O	1.13% (inactive)	–
Cn1nnnc1SCCNCc1ccc(Cl)c(Cl)c1	-1.39% (inactive)	–

From PubChem BioAssay AID686979 (National Center for Advancing Translational Sciences (NCATS), 2013)
